Screens deposited in PubChem by National Center for Advancing Translational Sciences (NCATS).
This is a sample that favours compounds with a hit; in the whole collection about 0.99% have one here.
TRHR enhancer-1: TRH receptor (human) allosteric enhancement; AID 493056; P34981; 360,000 compounds, 0.66% hits; enhancement, % at 2 µM; TRHR cells, fluo-8 calcium fluorescence, EC20 TRH enhancement; in the data active = enhancement above about 30%
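TRHR-expressing cells loaded with fluo-8 calcium dye were read kinetically (ex 480/em 530) during compound addition, then stimulated with an EC20 of TRH (10 nM final). Enhancement of the Gq-mediated intracellular calcium response was scored.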
TRPML1 inh: inhibitors of human TRPML1 channel; AID 624415; TRPML1-inducible cells, Ca2+ dye fluorescence, FDSS; stronger effect = lower value; inhibition of EC80 agonist-evoked calcium signal; 390,000 compounds, 0.02% hits; activity change, negative = inhibition, % (no concentration beside the values); in the data active = activity change below about -50%; inconclusive = between about -30% and that limit;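 note: stimulus is agonist 54-4 at its EC80 concentration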
Target sequence (Q9GZU1 whole entry, looked up): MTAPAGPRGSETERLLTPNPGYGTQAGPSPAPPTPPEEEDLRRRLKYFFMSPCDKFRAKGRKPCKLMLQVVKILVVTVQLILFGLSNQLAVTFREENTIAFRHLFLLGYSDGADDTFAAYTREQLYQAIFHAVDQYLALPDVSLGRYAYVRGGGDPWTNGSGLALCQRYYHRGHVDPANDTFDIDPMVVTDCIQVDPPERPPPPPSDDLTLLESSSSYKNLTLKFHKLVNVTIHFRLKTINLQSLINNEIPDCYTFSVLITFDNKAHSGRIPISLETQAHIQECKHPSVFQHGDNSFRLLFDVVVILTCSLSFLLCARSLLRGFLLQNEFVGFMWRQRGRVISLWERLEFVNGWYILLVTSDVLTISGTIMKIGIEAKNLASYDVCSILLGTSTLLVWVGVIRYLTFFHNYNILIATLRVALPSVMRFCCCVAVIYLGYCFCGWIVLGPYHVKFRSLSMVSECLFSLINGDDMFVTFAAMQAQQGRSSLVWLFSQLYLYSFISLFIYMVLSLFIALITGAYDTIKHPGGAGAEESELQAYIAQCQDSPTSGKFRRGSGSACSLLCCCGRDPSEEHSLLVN
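TRPML1-DL cells, Tet-induced overnight (~16 h, 37 °C) at 1,500 cells/well, were loaded with Ca8 no-wash dye plus quencher for 45-90 min at room temperature. Compounds were pinned during FDSS kinetic reading; agonist 54-4 at EC80 (4 uM final) then added.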
TRPV1 potentiator: potentiators of human vanilloid receptor 1 (TRPV1); Q8NER1; TRPV1-expressing cells, Fluo-8 calcium influx, capsaicin EC20 potentiation; potentiation, % at 8.33 µM; 320,000 compounds, 0.02% hits; AID 540277; in the data active = potentiation above about 80%; inconclusive = between about 30% and that limit
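Cells expressing TRPV1 were dye-loaded with Fluo-8 and read kinetically: 10 s baseline, 3 min after compound (agonist portion), then 2 min after EC20 capsaicin (allosteric enhancer portion). Calcium-bound dye fluorescence at 480/520 nm.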
TRPML1 ag: human mucolipin-1 channel agonism. TRPML1-expressing cells, Ca2+ dye fluorescence, FDSS. Q9GZU1. 410,000 compounds, 0.12% hits. AID 624414. activation, % (concentration not given with the values); in the data active = activation above about 50%; inconclusive = mostly about 30% to 49%
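Cells: TRPML1-DL, 1X Tet inducer, ~16 h at 37 degrees C/5% CO2. Dye: ABD Ca8 no-wash + quencher, 45-90 min RT. Read: 10 s baseline, compound add, 110 s agonist phase; 54-4 EC80 (4uM final), 110 s antagonist phase.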
TRHR agonist-1: activates the human TRH receptor; P34981; TRHR cells, calcium flux fluo-8, FDSS agonist mode; activation, % at 2 µM; 360,000 compounds, 0.18% hits; AID 493084; in the data active = activation above about 30%
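In this calcium-flux screen, cells bearing human TRHR are dye-loaded with fluo-8, baselined for 10 cycles, then exposed to library compounds; positive kinetic calcium responses during the agonist phase mark hits, with TRH as control.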
TRPV1 agonist: activates the human vanilloid receptor TRPV1; Q8NER1; TRPV1-expressing cells, Fluo-8 calcium influx, agonist mode; activation, % at 8.33 µM; 320,000 compounds, 0.19% hits; AID 540275; in the data active = activation above about 80%; inconclusive = between about 30% and that limit
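Cells expressing TRPV1 were dye-loaded with Fluo-8 and read kinetically: 10 s baseline, 3 min after compound (agonist portion), then 2 min after EC20 capsaicin (allosteric enhancer portion). Calcium-bound dye fluorescence at 480/520 nm.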
TRHR enhancer-2: human TRH receptor allosteric enhancement confirmation; shares compounds with TRHR enhancer-1; TRH receptor cell assay, enhancer confirmation qHTS; activity change, negative = inhibition, % at 46.1 µM; 970 tested, under 10 active; AID 493076;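 note: compound effect scored on response to added TRH at EC20 of 10 nM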
TRHR agonist-2: human TRH receptor agonism confirmation. shares compounds with TRHR enhancer-1. TRHR-expressing cells, agonist activation read-out. Potency, µM (doses to about 46.1 µM), usual class: activators. 970 compounds, 8% hits; note: nearly all actives have a fitted effect of over 75% in size
Each line names hits and unclear results; the compound was inactive in the other large screens (follow-up assays come after a bar, where shown). Unless noted, calls come from the whole dose curve; as a rule, active = well fitted curve in the direction sought with a large enough effect; inconclusive = small, poorly fitted or top-dose-only effect, or another doubt; inactive = no such curve, though single readings can be large; an effect the other way counts as inactive or inconclusive.

CC(C(=O)c1ccccc1)N1C(=O)c2ccccc2C1=O (configuration not stated)	none
CC(Cc1ccccc1)N1C(=O)c2ccccc2C1=O (configuration not stated)	TRHR enhancer-1 55 | TRHR enhancer-2 inactive | TRHR agonist-2 inactive
Cc1cc(/C=C/c2ccnc3ccccc23)ccc1N(CCCl)CCCl	none (no result: TRHR enhancer-1, TRPML1 inh, TRPV1 potentiator, TRHR agonist-1, TRPV1 agonist)
O=C(CN1CC=C(c2ccccc2)CC1)NC(=O)NCc1ccccc1	TRHR enhancer-1 62 | TRHR enhancer-2 inconclusive | TRHR agonist-2 inactive
CCCCCn1c(N)c(C(=O)NCCN2CCOCC2)c2nc3ccccc3nc21	none
O=C(NCCN1CCOCC1)c1ccc(Cl)nc1	TRHR agonist-1 75 | TRHR enhancer-2 inactive | TRHR agonist-2 inactive
O=c1[nH]/c(=C\c2ccc(N(CCCl)CCCl)cc2)c(=O)[nH]/c1=C\c1ccc(N(CCCl)CCCl)cc1	none (no result: TRHR enhancer-1, TRPML1 inh, TRPV1 potentiator, TRHR agonist-1, TRPV1 agonist)
O=C1NC(=O)N(c2ccccc2)C(=O)/C1=C/c1ccc(Sc2ccccc2)o1	none
O=C1NC(=O)N(c2cccc(Cl)c2)C(=O)/C1=C\c1ccc(Sc2nc3ccccc3[nH]2)o1	TRHR agonist-1 47 | TRHR enhancer-2 inactive | TRHR agonist-2 inconclusive
c1ccc(CCN2CCCC2)cc1	none (no result: TRHR enhancer-1, TRPML1 inh, TRPV1 potentiator, TRHR agonist-1, TRPV1 agonist)
CCC1(C)OC(c2ccccc2)=C/C(=C/C=C2C(=O)NC(=O)NC2=O)O1 (configuration not stated)	TRHR agonist-1 41, TRPV1 agonist inconclusive | TRHR enhancer-2 inactive | TRHR agonist-2 inconclusive
